Screens deposited in PubChem by Buhrlage Lab, Dana-Farber Cancer Institute and Novartis Institutes for BioMedical Research (Cambridge, Mass).
USP8 block: blocks human USP8 ubiquitin-rhodamine cleavage; purified USP8, Ub-rhodamine cleavage fluorescence, 30 min; inhibition, % at 20 µM; 47,000 tested, 4.2% active; P40818
USP30 inh: inhibitors of human USP30 deubiquitinase | Q70CQ3 | purified USP30, Ub-rhodamine cleavage fluorescence | inhibition, % at 25 µM | 47,000 tested, 5.3% active
Target sequence (Q70CQ3 whole entry, looked up): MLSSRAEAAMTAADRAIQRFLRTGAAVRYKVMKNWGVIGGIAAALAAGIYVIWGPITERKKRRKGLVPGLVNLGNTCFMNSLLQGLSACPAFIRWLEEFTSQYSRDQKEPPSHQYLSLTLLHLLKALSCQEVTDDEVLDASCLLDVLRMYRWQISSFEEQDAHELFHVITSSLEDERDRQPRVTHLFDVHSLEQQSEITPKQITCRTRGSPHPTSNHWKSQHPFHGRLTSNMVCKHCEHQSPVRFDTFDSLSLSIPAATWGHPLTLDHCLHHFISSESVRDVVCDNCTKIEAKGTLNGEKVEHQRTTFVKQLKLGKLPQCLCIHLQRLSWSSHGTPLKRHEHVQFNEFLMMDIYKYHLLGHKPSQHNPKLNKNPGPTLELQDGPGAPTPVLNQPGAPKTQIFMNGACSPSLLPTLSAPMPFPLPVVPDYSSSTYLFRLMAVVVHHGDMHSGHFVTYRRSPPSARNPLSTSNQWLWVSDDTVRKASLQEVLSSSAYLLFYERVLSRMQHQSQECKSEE
USP10 block: blocks human USP10 ubiquitin-rhodamine cleavage; 47,000 tested, 1.1% active; AID 1645856; purified USP10, Ub-rhodamine fluorescence, 60 min; Q14694; inhibition, % at 20 µM
USP17 block: human USP17-like deubiquitinase inhibition. purified USP17, Ub-rhodamine cleavage fluorescence, 3 h. inhibition, % at 50 µM. 47,000 tested, 6.5% active. AID 1645855
USP28 inh: inhibitors of human USP28 deubiquitinase; Q96RU2; purified USP28, Ub-rhodamine cleavage fluorescence, 30 min; inhibition, % at 25 µM; 47,000 tested, 3% active
Active calls of the source: *; i = inactive; · = not tested or not shown. In the library only some 13% were active in any assay of this set; here they are far more common. No stated cut-off is given here; in the data, active means inhibition above about 30%; inactive means the rest.

SMILES	USP8 block	USP30 inh	USP10 block	USP17 block	USP28 inh
Cc1ccc(NC(=O)CC2C(=O)N(Cc3cccnc3)c3nc4ccccc4n32)c(C)c1 (stereo unspecified)	-3.1	0.4	-0.6	39.2*	-10.4
CC1(C)CC(=O)c2ccc(OCc3ccc(F)cc3)cc2O1	-10.9	0.8	8.6	0.6	21.8
COc1ccc(NS(=O)(=O)c2cc(NC(=O)/C=C/c3ccco3)ccc2N2CCCC2)cc1	76.2*	55.4*	17.3	75.4*	57.2*
CC1=C(c2ccc(C(C)C)cc2)S(=O)(=O)N(CC(=O)Nc2ccccc2C)C1=O	26.6	32.1*	13.4	22.3	39.2*
COc1ccc(-c2cncc(-c3cc(NCc4ccc(Cl)cc4)nc(C)n3)c2)cc1	11.3	18.2	4.4	8.3	0.6
CC(C)(C)c1nn(-c2ccccc2)c2[nH]c(=O)c(CNC3CC3)cc12	82.2*	-35.9	5.6	22.4	-8.6
COc1ccc(S(=O)(=O)N2CCc3ccccc32)cc1C(=O)Nc1ccc2c(c1)NC(=O)C(C)O2 (stereo unspecified)	71.5*	-17.4	34.7*	21.2	12.2
CC(Nc1ncnc2cc(-c3ccc(Cl)cc3)sc12)c1ccccn1 (stereo unspecified)	57.3*	-0.4	14.1	-18.8	6.8
O=C(Nc1cccc(C(F)(F)F)c1)N1CCC2(CC1)Nc1ccccc1-n1cccc12	2.8	43.0*	9.7	21.3	6.7
O=C(c1nnn(Cc2ccc(Cl)cc2)c1-n1cccc1)N1CCSCC1	9.8	6.5	1.2	6.7	36.1*
Cc1cc(=O)n2[nH]c(Cc3ccccc3)c(-c3ccccc3)c2n1	9.6	15.2	15.1	13.9	12.9
O=C(Nc1oc2ccccc2c(=O)c1-c1ccc(F)cc1)c1ccccc1	2.3	18.4	5.2	7.7	12.6
CNc1nc(C2CCCN(C(=O)C(C)(C)OC)C2)nc2c1CN(C)CC2 (stereo unspecified)	-14.3	·	-2.5	-25.2	·
O=C(Nc1c(C(=O)N2CCCCCC2)oc2ccccc12)C1CCCC1	31.6*	26.6	1.9	23.6	22.7
CC(=O)O[C@@H]1C(=O)C2=C(C(=O)C[C@H]3C(C)(C)C(=O)CC[C@]23C)[C@]2(C)C(=O)C[C@H]([C@H](C)CC(=O)C[C@@H](C)C(=O)O)[C@@]12C	1.0	-10.5	0.0	-15.0	2.1
CC(=O)c1ccc(N(C(=O)c2ccc(Cl)cc2)c2nc3ccccc3s2)cc1	1.6	-16.1	0.7	-39.2	-3.6
CN(C)c1ccc(C2C3=C(CC(C)(C)CC3=O)Nc3ccccc3N2C(=O)Cc2ccccc2)cc1 (stereo unspecified)	-7.7	-102.1	-5.0	-9.1	-21.5
CCN(CC)c1ccc2nnc(CCC(=O)NCCN3CCOCC3)n2n1	-0.4	-14.0	-2.1	-20.9	-9.5
Cn1ccnc1CN1CCC([C@@H]2OC(C)(C)C3CC2[C@](C)(O)[C@@H](O)C3)CC1 (stereo partly specified)	-0.4	32.4*	4.8	·	16.2
COc1ccc2cc3c(nc2c1)OC(=O)N(Cc1ccccc1F)C3	36.7*	12.2	2.8	1.9	-1.9
NC(=O)C1(N2CCCCC2)CCN(C(=O)c2[nH]nc3c2CCc2ccccc2-3)CC1	86.5*	0.1	-5.1	59.1*	11.3
O=C(NCc1ccc(F)cc1)C1CCCN(S(=O)(=O)N2CCCCC2)C1 (stereo unspecified)	27.6	14.9	1.4	16.9	6.8
COc1ccccc1N1CCN(C(=O)c2nnn(-c3ccc(C)cc3)n2)CC1	-5.8	11.3	6.7	-14.9	-0.9
CC(C)(C)c1nn(-c2ccccc2)c2[nH]c(=O)c(CNCc3ccc4c(c3)OCO4)cc12	80.5*	-19.8	-0.9	25.6	8.1
Cc1noc(C)c1CN1CCC2(CC(Nc3ncc(F)cn3)CO2)C1 (stereo unspecified)	-252.6	-26.8	-1.9	-53.4	-10.6
SMILES	USP8 block	USP30 inh	USP10 block	USP17 block	USP28 inh
O=C(Nc1ccc(N2CCN(C3CCCCC3)C2=O)nc1)c1ccncc1	-135.5	-244.2	-9.9	-57.2	-60.5
Cc1ccc2nc(NC(=O)C3CC(=O)N(Cc4ccccc4)C3)sc2c1 (stereo unspecified)	31.2*	-25.2	-1.7	9.7	-4.3
CCn1cc2nc(SCC(=O)NC3CCCC3)n(Cc3ccccc3)c(=O)c2n1	-4.2	0.8	0.6	0.6	-0.2
O=C(Cn1c(N2CCC(Cc3ccccc3)CC2)nc2ccccc21)c1ccccc1	8.8	42.3*	10.9	19.9	9.0
COc1ccccc1Cc1nnc(C2(c3cccc(F)c3)CCOCC2)o1	11.5	26.3	1.7	8.1	21.2
COC(=O)c1ccc(NC(=O)c2nc(-c3ccccc3)oc2C)cc1	-24.0	-146.9	-2.8	-15.8	-23.2
CCc1ccc(C2CN3C(=O)CN(Cc4ccco4)C(=O)[C@]3(C)c3[nH]c4ccccc4c32)cc1 (stereo partly specified)	-2.1	-74.5	-8.2	-15.3	-14.6
Cc1ccc(-c2ccc(C#N)c(SCc3ccccc3)n2)cc1	5.1	14.4	2.7	-0.6	-0.6
Cc1cc(C)nc(Nc2ccc(C3CCN(S(=O)(=O)N(C)C)CC3)nc2)n1	18.9	11.3	-3.2	1.9	13.7
C=C(C)CSc1nc(Cc2ccccc2)nc2sc3c(c12)CC(C)(C)OC3	10.2	10.7	3.0	7.7	33.3*
COc1ccc(C(=O)N(O)c2ccccc2)cc1	78.0*	11.7	-0.1	29.3	3.6
COCCN1C(=O)c2ccccc2C(C(=O)Nc2ccc3c(c2)OCO3)C12CCCC2 (stereo unspecified)	69.3*	8.5	-0.1	45.0*	22.8
COc1ccccc1C1CCN(Cc2c(C)[nH]c3ccccc23)CC1	-6.6	31.0*	-4.5	0.3	15.9
c1ccc(CSc2ccc3nnc(-c4ccncc4)n3n2)nc1	-169.5	-2.9	-2.7	-22.9	7.6
N#Cc1ccccc1NC(=O)c1cc2c(s1)-c1ccccc1S(=O)(=O)C2	29.9	82.9*	48.7*	72.3*	87.6*
CC1CCN(S(=O)(=O)c2cc(-c3nnc(C4CC4)o3)co2)CC1	-0.5	1.7	0.4	0.1	-1.2
CC(=O)Nc1c(-c2ccc3c(c2)OCO3)c(=O)c2ccccc2n1C	21.3	48.9*	0.0	12.0	4.7
Cc1ccc(C(=O)N2CCN(C(=O)c3cc4ccccc4[nH]3)CC2)cc1	14.8	26.2	1.8	37.3*	15.3
O=C(c1ccncc1)N1CCO[C@@H]2CC(COCc3ccccn3)C[C@H]21 (stereo partly specified)	-37.5	-6.7	-3.2	-9.5	-5.9
O=C(C1CCOC1)N1CCC2(CC1)CN(c1cccnc1)c1ccccc12 (stereo unspecified)	-13.1	49.3*	1.4	·	26.3
Cc1cc(C)c(NC(=O)CSc2nc3cn(C)nc3c(=O)n2CC2CC2)c(C)c1	41.9*	69.8*	13.5	60.8*	17.9
Cc1ccc(Cn2nnc(C(=O)N3CCCC3)c2-n2cccc2)cc1	17.9	-30.9	-6.1	9.2	13.2
COc1ccc(-c2nnc(SCC(=O)Nc3ccc(C)cc3)n2C2CCCCC2)cc1OC	9.0	48.3*	-0.7	33.8*	15.4
